Data from PMC7862700, “An all-to-all approach to the identification of sequence-specific readers for epigenetic DNA modifications on cytosine”.

Assays:
Experiment in all cases: DAPPL (digital affinity profiling via proximity ligation, sequencing); 10 mM Tris-HCl pH 7.5, 50 mM NaCl, 1 mM DTT, 4% glycerol, room temperature, 30 min; GST-TFs on glutathione beads, 16-mer random dsDNA library, 0.1% formaldehyde crosslink after washing; high values mean tight binding
Settings in all cases: protein: recombinant; tags: N-terminal GST; dsDNA, one strand shown
FLI1 = target: T1, FLI1 (Homo sapiens, UniProt Q01543 1-452)
T1 sequence: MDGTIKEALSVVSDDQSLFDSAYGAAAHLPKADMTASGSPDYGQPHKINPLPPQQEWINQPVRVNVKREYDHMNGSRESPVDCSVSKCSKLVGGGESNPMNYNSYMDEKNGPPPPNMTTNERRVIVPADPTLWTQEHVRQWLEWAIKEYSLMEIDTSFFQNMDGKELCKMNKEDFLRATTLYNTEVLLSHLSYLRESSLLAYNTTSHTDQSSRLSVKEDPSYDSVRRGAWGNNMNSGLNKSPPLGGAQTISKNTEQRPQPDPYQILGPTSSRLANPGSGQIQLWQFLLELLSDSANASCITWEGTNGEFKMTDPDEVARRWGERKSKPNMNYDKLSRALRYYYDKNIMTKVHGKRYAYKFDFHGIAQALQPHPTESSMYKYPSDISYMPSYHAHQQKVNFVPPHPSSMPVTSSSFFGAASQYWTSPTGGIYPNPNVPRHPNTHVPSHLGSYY
Procedure, shortened: (§1)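 Human transcription factors were made in yeast as GST fusions, captured on glutathione beads and barcoded with DNA. With a tag-only sample included, the pool was incubated with 200 nmole of a random double-stranded 16-mer DNA library in Tris/NaCl/DTT/glycerol buffer at room temperature for 30 min, then crosslinked with 0.1% formaldehyde after washing, ligated by proximity, amplified and sequenced. For binding signal, each hexamer's read frequency for a factor is divided by its frequency for the tag-only sample.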

ELK1 = target: T2, ELK1 (Homo sapiens, UniProt P19419 1-428)
T2 sequence: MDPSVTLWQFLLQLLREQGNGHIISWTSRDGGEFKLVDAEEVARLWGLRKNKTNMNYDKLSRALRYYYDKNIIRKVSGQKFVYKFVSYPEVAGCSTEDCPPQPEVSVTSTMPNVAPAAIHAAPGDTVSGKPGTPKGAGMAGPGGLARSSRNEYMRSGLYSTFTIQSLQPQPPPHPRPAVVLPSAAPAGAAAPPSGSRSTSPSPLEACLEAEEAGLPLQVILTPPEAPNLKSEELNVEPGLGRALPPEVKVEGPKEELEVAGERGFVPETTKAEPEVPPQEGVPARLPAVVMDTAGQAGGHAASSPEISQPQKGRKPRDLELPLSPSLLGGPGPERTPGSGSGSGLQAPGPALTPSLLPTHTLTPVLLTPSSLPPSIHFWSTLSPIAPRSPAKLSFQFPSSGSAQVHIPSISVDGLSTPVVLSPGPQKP
Procedure, shortened: as §1

GABPA = target: T3, GABPA (Homo sapiens, UniProt Q06546 1-454)
T3 sequence: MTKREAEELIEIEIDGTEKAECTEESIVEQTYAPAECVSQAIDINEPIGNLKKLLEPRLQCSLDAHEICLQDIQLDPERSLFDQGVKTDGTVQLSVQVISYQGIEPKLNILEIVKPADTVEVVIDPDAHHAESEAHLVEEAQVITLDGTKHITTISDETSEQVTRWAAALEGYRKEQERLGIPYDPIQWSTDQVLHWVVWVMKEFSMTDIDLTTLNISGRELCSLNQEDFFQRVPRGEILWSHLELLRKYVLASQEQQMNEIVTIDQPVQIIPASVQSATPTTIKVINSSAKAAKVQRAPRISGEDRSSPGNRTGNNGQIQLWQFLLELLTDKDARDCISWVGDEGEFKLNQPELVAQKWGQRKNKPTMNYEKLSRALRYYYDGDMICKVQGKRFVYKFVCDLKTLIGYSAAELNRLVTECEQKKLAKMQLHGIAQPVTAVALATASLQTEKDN
Procedure, shortened: as §1

ERG = target: T4, ERG (Homo sapiens, UniProt P11308 1-479)
T4 sequence: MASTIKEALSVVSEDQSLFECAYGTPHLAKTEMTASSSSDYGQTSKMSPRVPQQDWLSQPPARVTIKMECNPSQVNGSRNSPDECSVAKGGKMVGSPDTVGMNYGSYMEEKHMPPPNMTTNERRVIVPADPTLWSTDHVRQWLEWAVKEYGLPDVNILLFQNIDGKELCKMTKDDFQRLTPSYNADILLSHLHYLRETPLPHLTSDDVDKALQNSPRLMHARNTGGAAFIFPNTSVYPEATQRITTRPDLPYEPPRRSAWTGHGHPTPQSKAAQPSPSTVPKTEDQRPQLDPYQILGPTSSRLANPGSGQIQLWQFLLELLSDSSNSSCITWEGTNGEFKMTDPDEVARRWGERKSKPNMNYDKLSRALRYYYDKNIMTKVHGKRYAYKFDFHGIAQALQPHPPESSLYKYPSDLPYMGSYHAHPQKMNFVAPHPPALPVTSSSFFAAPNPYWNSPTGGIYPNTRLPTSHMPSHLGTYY
Procedure, shortened: as §1

ELF1 = ELF1 (Homo sapiens, UniProt P32519 1-619)
ELF1, sequence (P32519 whole entry): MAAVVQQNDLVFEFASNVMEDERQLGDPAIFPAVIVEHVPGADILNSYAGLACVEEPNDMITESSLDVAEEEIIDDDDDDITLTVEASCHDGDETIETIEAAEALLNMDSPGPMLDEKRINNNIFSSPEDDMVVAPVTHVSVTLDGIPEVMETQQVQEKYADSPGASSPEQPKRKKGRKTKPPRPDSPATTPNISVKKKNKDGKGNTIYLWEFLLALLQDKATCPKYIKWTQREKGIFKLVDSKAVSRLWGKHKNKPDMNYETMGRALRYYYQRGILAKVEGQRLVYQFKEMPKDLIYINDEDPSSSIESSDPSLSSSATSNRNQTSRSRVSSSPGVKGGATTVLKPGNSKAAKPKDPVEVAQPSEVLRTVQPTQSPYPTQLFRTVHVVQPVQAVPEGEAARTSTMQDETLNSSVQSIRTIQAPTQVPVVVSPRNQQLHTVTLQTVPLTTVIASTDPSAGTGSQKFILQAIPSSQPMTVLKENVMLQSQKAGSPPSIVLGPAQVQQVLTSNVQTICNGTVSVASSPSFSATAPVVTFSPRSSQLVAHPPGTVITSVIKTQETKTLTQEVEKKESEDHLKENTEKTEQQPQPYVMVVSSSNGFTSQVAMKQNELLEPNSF
Procedure, shortened: as §1

EHF = target: T5, EHF (Homo sapiens, UniProt Q9NZC4 1-300)
T5 sequence: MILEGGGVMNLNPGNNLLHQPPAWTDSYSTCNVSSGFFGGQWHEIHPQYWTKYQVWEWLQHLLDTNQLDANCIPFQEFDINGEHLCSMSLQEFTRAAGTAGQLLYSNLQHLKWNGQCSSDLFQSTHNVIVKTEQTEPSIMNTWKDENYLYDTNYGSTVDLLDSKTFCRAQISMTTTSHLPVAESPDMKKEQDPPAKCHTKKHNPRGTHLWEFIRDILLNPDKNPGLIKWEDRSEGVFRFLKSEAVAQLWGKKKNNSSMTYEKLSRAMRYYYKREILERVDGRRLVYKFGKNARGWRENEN
Procedure, shortened: as §1

SPI1 = SPI1 (Homo sapiens, UniProt P17947 1-270)
Procedure, shortened: as §1

SPIB = SPIB (Homo sapiens, UniProt Q01892 1-262)
SPIB, sequence (Q01892 whole entry): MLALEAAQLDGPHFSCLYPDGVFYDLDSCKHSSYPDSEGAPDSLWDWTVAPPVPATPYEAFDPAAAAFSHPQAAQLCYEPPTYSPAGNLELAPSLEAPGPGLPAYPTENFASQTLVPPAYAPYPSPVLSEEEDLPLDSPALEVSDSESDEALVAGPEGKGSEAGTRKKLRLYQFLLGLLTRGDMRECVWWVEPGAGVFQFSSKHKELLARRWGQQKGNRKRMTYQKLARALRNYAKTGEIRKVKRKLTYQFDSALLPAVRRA
Procedure, shortened: as §1

ELK3 = target: T6, ELK3 (Homo sapiens, UniProt P41970 1-407)
T6 sequence: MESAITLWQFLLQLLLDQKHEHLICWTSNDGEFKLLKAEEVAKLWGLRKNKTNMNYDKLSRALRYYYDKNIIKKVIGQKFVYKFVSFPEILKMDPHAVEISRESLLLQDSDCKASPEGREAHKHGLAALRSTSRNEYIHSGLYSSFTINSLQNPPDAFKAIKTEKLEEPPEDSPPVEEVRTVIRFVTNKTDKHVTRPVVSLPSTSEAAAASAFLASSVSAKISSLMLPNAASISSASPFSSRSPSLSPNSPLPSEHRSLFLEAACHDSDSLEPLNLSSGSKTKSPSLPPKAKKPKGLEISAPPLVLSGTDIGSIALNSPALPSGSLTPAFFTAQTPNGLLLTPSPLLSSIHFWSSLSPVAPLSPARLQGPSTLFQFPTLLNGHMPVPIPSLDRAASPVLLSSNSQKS
Procedure, shortened: as §1

## TAATGA
FLI1
  binding signal: 1.09 fold enrichment (6-mer frequency, TF over GST control)
ELK1
  binding signal: 1.21 fold enrichment (6-mer frequency, TF over GST control)
GABPA
  binding signal: 1.26 fold enrichment (6-mer frequency, TF over GST control)
ERG
  binding signal: 1.02 fold enrichment (6-mer frequency, TF over GST control)
ELF1
  binding signal: 1.1 fold enrichment (6-mer frequency, TF over GST control)
EHF
  binding signal: 1.2 fold enrichment (6-mer frequency, TF over GST control)
SPI1
  binding signal: 1.22 fold enrichment (6-mer frequency, TF over GST control)
SPIB
  binding signal: 1.16 fold enrichment (6-mer frequency, TF over GST control)
ELK3
  binding signal: 1.21 fold enrichment (6-mer frequency, TF over GST control)
